From PubChem
12-LOX inh: Primary qHTS assay for inhibitors of human arachidonate 12S-lipoxygenase (ALOX12): Round 2 | Polyunsaturated fatty acid lipoxygenase ALOX12 (Homo sapiens), P18054 | purified 12hLO, xylenol orange hydroperoxide absorbance | Potency, µM (titrated, usually from 108 µM), usual class: inhibitors | 1.1% of 580,000 active | AID 1671190, 2021
Target sequence (P18054 whole entry, looked up): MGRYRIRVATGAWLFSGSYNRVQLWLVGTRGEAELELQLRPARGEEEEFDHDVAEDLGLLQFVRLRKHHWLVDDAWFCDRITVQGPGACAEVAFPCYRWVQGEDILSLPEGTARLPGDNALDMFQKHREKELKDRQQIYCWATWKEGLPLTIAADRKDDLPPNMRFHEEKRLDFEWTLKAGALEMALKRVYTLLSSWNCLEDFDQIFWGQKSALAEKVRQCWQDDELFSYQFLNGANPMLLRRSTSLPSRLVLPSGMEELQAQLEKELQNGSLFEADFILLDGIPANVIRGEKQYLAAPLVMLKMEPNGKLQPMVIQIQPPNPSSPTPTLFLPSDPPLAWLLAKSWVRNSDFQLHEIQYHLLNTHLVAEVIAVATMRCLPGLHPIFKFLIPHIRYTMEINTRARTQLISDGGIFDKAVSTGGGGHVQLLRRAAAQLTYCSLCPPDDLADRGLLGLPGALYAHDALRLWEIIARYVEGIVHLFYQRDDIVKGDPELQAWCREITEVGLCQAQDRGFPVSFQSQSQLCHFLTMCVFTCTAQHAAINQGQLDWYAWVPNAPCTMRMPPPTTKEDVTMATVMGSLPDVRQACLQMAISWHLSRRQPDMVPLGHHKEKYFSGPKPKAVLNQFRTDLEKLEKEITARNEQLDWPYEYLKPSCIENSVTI
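Hydroperoxide product was detected by ferrous iron/xylenol orange as the 573 to 405 nm absorbance ratio. Arachidonic acid at 40 uM (final) was turned over for 30 min at room temperature by 150 nM human 12hLO, pH 7.0 Hepes buffer, after 15 min compound preincubation.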
DT40 TDP1 no CPT: qHTS for Inhibitors of human tyrosyl-DNA phosphodiesterase 1 (TDP1): qHTS in cells in absence of CPT; AID 686978, 2013; Potency, µM (series often up to 46.2 µM), hits mostly inhibitors; DT40 Tdp1-/- hTDP1 cells, no CPT, ATP luminescence, 48 h; 15% of 420,000 active; note: nearly all actives have a fitted effect of over 55% in size
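No-CPT arm: Tdp1-/-;hTDP1 DT40 cells (400/well) plus compounds, incubated ≥48 hr at 37 °C. Readout CellTiter-Glo luminescence.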
DT40 TDP1 CPT: qHTS for Inhibitors of human tyrosyl-DNA phosphodiesterase 1 (TDP1): qHTS in cells in presence of CPT. chicken DT40 Tdp1-/-;hTDP1 cells + 20 nM CPT, ATP luminescence, 48 h. Potency, µM (highest dose often 46.2 µM), usual class: inhibitors. 12% of 420,000 active; note: nearly all actives have a fitted effect of over 55% in size
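Chicken DT40 Tdp1-/- cells complemented with human TDP1, 400 cells/well, exposed to compounds plus 20 nM camptothecin for at least 48 h at 37 C; viability read as ATP content by CellTiter-Glo luminescence.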
IL-1B inflam inh: qHTS for Inhibitors of Inflammasome Signaling: IL-1-beta AlphaLISA Primary Screen; THP-1 LPS/ATP IL-1B secretion, AlphaLISA, 16 h; stronger effect = lower value; AID 743279, 2014; activity change, % at 57.5 µM; 4.7% of 360,000 active; in the data active = activity change below about -50%; inconclusive = mostly about -30% to -49%
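THP-1 cells pretreated 1 hr with compounds (up to 57.5 uM final), then stimulated with LPS (250 ng/mL final) plus ATP (1.25 mM final); secreted IL-1B measured by AlphaLISA after 16 hr, decreased signal indicating inhibition.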
HT1080-NT tox: qHTS for induction of synthetic lethality in tumor cells producing 2HG: qHTS for the HT-1080-NT fibrosarcoma cell line; AID 686970, 2013; HT-1080-NT fibrosarcoma viability, CellTiter-Glo ATP luminescence, 48 h; Potency, µM (series often up to 46.1 µM), hits mostly cytotoxic; 1.6% of 360,000 active;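 note: NT is the 2HG producing partner of a matched IDH1 knockdown line; nearly all actives have a fitted effect of over 55% in size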
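Viability by CellTiter-Glo luminescence after 48 h compound exposure at 37C of HT-1080-NT cells (750/well, RPMI, 5% FBS). % activity scaled between DMSO wells and medium-only wells, then curve-fitted and categorized by curve class.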
HT1080 IDH1KD tx: qHTS for induction of synthetic lethality in tumor cells producing 2HG: qHTS for the HT-1080-IDH1KD cell line | Potency, µM (doses to about 46.1 µM), usual class: cytotoxic | HT-1080 IDH1 knockdown viability, ATP luminescence, 48 h | 2% of 360,000 active
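Knockdown cells (IDH1KD HT-1080) received compounds 2 h after plating at 750 cells/well and were kept 48 h at 37 °C in 5% FBS RPMI. A CellTiter-Glo luminescence read gave % activity for curve fitting.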
Hits are given with their value; [ ] = dose if it differs, or a comment. Shown is part of a subset that was picked to be rich in hits. Unless noted, calls come from the whole dose curve; as a rule, active = well fitted curve in the direction sought with a large enough effect; inconclusive = small, poorly fitted or top-dose-only effect, or another doubt; inactive = no such curve, though single readings can be large; an effect the other way counts as inactive or inconclusive.

`CC(C)c1noc(CC2CCN(C(=O)c3cccs3)CC2)n1` gave 12-LOX inh inactive.
`Fc1ccc(COc2ccccc2C(=S)N2CCCC2)cc1` gave 12-LOX inh inconclusive, DT40 TDP1 no CPT inconclusive, DT40 TDP1 CPT inconclusive, IL-1B inflam inh inconclusive, HT1080-NT tox inactive and HT1080 IDH1KD tx inactive.
O=C(Cn1cnc2ccccc2c1=O)N1CCN(S(=O)(=O)c2ccc(F)cc2)CC1 was read as 12-LOX inh inactive, DT40 TDP1 no CPT inactive, DT40 TDP1 CPT inactive, IL-1B inflam inh inactive, HT1080-NT tox inactive[9.24 µM] and HT1080 IDH1KD tx inactive.
`O=C(CCc1ncc(-c2ccc(F)cc2)o1)N1CCCCC1Cc1ccccc1` (stereo not drawn) gave 12-LOX inh inactive.
`Cc1nn(C)c(C)c1S(=O)(=O)N1CCC(C(=O)NCCC2=CCCCC2)CC1` gave 12-LOX inh inactive, DT40 TDP1 no CPT inconclusive, DT40 TDP1 CPT 18µM, IL-1B inflam inh inactive, HT1080-NT tox inactive and HT1080 IDH1KD tx inactive.
Screening Cc1ccc(NC(=O)CN(C)S(=O)(=O)c2ccc(C(=O)N3CCOCC3)s2)cc1F returned 12-LOX inh inactive.
Screening Cc1ccc(-c2nccn3cc(C(=O)N4CCN(c5ccccn5)CC4)nc23)cc1 returned 12-LOX inh inactive.
Screening Cc1ccc(NC(=O)c2ccc(-n3nncc3-c3ccccc3)cc2)cc1 returned DT40 TDP1 no CPT 15.8µM and DT40 TDP1 CPT inconclusive.
COc1ccc(CC(=O)NCc2ccc3c(c2)CCN3C(=O)c2ccc(C)cc2)cc1OC was read as 12-LOX inh inactive, DT40 TDP1 no CPT 11.6µM and DT40 TDP1 CPT 13µM.
For O=C(NCCCc1ccc(F)cc1)C1CCC(=O)N(CC2CCCCC2)C1 (stereo not drawn) the results were 12-LOX inh inactive, DT40 TDP1 no CPT inconclusive, DT40 TDP1 CPT inconclusive, IL-1B inflam inh inactive, HT1080-NT tox inactive and HT1080 IDH1KD tx inactive.
Screening CC(C(=O)NC(=O)NC1CC1)N1CCN(c2ccccc2F)CC1 (stereo not drawn) returned 12-LOX inh inactive.
`COc1ccc(/C=C/c2nc(S(=O)(=O)c3ccccc3)c(NCCCN(C)C)o2)cc1OC` gave 12-LOX inh inactive, DT40 TDP1 no CPT inactive, DT40 TDP1 CPT inactive, IL-1B inflam inh inactive, HT1080-NT tox inactive and HT1080 IDH1KD tx inactive.
Screening CC(=O)Nc1cc(-c2cccc(C(=O)NCCO)c2)cn2c(-c3ccc(F)cc3)cnc12 returned 12-LOX inh inactive, DT40 TDP1 no CPT 21µM, DT40 TDP1 CPT 15µM, IL-1B inflam inh inactive, HT1080-NT tox inconclusive and HT1080 IDH1KD tx inactive.
`CCCCC(=O)N1C/C=C\[C@H](c2ccc(OC)cc2)N(Cc2ccc(F)cc2)C(=O)[C@@H]1C` gave 12-LOX inh inconclusive, DT40 TDP1 no CPT 16µM, DT40 TDP1 CPT inconclusive, IL-1B inflam inh inactive, HT1080-NT tox inactive and HT1080 IDH1KD tx inactive.
Screening CCCn1ccc2c(OCC(=O)Nc3ccc(C(F)(F)F)cc3)cccc2c1=O returned 12-LOX inh inconclusive, DT40 TDP1 no CPT inconclusive and DT40 TDP1 CPT inactive.
For Cc1cccc(C(=O)N2CCC(=O)N(C(COCc3cccc(C(F)(F)F)c3)Cc3ccccc3)CC2)c1 (stereo not drawn) the results were 12-LOX inh inactive, DT40 TDP1 no CPT inconclusive, DT40 TDP1 CPT 29µM, IL-1B inflam inh inconclusive, HT1080-NT tox inconclusive and HT1080 IDH1KD tx inactive.
COCCNc1nc(Oc2cccc3ccccc23)c2sccc2n1 was read as 12-LOX inh inactive, DT40 TDP1 no CPT 16µM, DT40 TDP1 CPT 12µM, IL-1B inflam inh inactive, HT1080-NT tox inconclusive and HT1080 IDH1KD tx inconclusive.
For COc1cc(OC)cc(C(=O)OCC(=O)Nc2cccc(S(=O)(=O)NC3=NCCCCC3)c2)c1 the results were 12-LOX inh inactive, DT40 TDP1 no CPT 21µM, DT40 TDP1 CPT inconclusive, IL-1B inflam inh inactive, HT1080-NT tox inactive and HT1080 IDH1KD tx inactive.
CN(Cc1cnn(C)c1)C(=O)C1C2C(=O)N(Cc3ccc(F)cc3)C[C@@]23C=C[C@@H]1O3 (stereo partly drawn) was read as 12-LOX inh inactive.
For C/C(=C/C(=O)NCC1CN(C)CCO1)C12CC3CC(CC(C3)C1)C2 (stereo not drawn) the results were 12-LOX inh inactive.
COc1ccccc1NC(=O)/C=C/c1ccc2ccccc2n1 was read as 12-LOX inh inactive.
`COC(=O)c1cc(NC(=O)c2ccccc2OC(F)F)ccc1F` gave 12-LOX inh inactive.
Screening O=[N+]([O-])c1ccc(Sc2cc[n+]([O-])c3ccccc23)c([N+](=O)[O-])c1 returned 12-LOX inh inactive, DT40 TDP1 no CPT 2.06µM, DT40 TDP1 CPT 2.59µM, IL-1B inflam inh -108.2, HT1080-NT tox 16.4µM and HT1080 IDH1KD tx 18.4µM.
CCN(c1ccccc1)S(=O)(=O)c1ccc2[nH]cc(C(=O)NCCOC)c(=O)c2c1 was read as 12-LOX inh inactive, DT40 TDP1 no CPT inconclusive, DT40 TDP1 CPT inconclusive, IL-1B inflam inh inactive, HT1080-NT tox inactive and HT1080 IDH1KD tx inactive.
For O=C(c1ccc(-c2cccc([N+](=O)[O-])c2)o1)N1CCN(c2ccc([N+](=O)[O-])cc2)CC1 the results were 12-LOX inh inactive, DT40 TDP1 no CPT 4.1µM, DT40 TDP1 CPT 6.5µM, IL-1B inflam inh inactive, HT1080-NT tox inactive and HT1080 IDH1KD tx inactive.
For COC(=O)c1ccc(CN(c2ccc(OC)cc2)S(=O)(=O)c2ccccc2)cc1 the results were 12-LOX inh inactive, DT40 TDP1 no CPT 13µM, DT40 TDP1 CPT inconclusive, IL-1B inflam inh inactive, HT1080-NT tox inactive and HT1080 IDH1KD tx inactive.
Screening NC(=O)c1cc(S(=O)(=O)Nc2ccccc2)cs1 returned 12-LOX inh inactive, DT40 TDP1 no CPT inactive, DT40 TDP1 CPT inactive, IL-1B inflam inh inactive, HT1080-NT tox inactive and HT1080 IDH1KD tx inactive.
`CCOc1ccc(CC(=N)C2=C(O)CC(C)(C)CC2=O)cc1OCC` gave 12-LOX inh inactive, DT40 TDP1 no CPT inactive, DT40 TDP1 CPT inactive, IL-1B inflam inh inactive, HT1080-NT tox inactive and HT1080 IDH1KD tx inactive.
For CC(=O)c1ccc(NC(=O)c2nc(-c3ccccc3)n(-c3ccc(C)cc3)n2)cc1 the results were 12-LOX inh inactive, DT40 TDP1 no CPT 18µM and DT40 TDP1 CPT inconclusive.
`Cc1ccc(-c2cc(C(F)F)n3ncc(C(=O)Nc4cn(C)nc4C)c3n2)cc1` gave 12-LOX inh inactive, DT40 TDP1 no CPT inconclusive, DT40 TDP1 CPT inactive, IL-1B inflam inh inactive, HT1080-NT tox inactive and HT1080 IDH1KD tx inactive.
